# The list is not random: actives were taken first. Their share in the collection is about 10%.
# HEK cytotox – HEK 293 cell cytotoxicity; HEK 293 viability, ATP luminescence (CellTiter-Glo), 48-72 h; Potency, µM (top dose mostly 115 µM), inactives show top-dose activity change, negative = cytotoxicity, most hits filed as inhibitors; 94,000 tested, 6.6% active; further: nearly all actives have a fitted effect of over 60% in size
#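 ATP-coupled CellTiter-Glo luminescence served as viability read-out, recorded 10 min after reagent addition at room temperature. HEK 293 cells, 250 cells/well, had been incubated with pintool-transferred compound for 48 or 72 hr at 37 degree Celsius.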
# FLuc inh – Photinus pyralis luciferase inhibition; purified P. pyralis luciferase, luminescence, biochemical; Potency, µM (series often up to 115 µM), actives largely listed as inhibitors; P08659; 76,000 tested, 2.5% active; further: nearly all actives have a fitted effect of over 65% in size
#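 Luminescence read by CCD imager after adding enzyme (10nM final) to wells holding compound, titrated in qHTS. Substrates 10uM each D-luciferin and ATP; buffer 50mM Tris acetate pH 7.5, 10mM Mg acetate, Tween-20, BSA.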
# hNpr1 antagonist – blocks ANP-stimulated signaling of human Npr1 receptor; P16066; HEK293 hNpr1 GloSensor cGMP, ANP-stimulated luminescence; Potency, µM (highest dose often 46.3 µM), inactives show top-dose activity change, negative = inhibition, usual class: inhibitors; 76,000 tested, 1.6% active; AID 1347048; calls by dose curve; further: nearly all actives have a fitted effect of over 60% in size
# Target sequence (P16066 whole entry, looked up): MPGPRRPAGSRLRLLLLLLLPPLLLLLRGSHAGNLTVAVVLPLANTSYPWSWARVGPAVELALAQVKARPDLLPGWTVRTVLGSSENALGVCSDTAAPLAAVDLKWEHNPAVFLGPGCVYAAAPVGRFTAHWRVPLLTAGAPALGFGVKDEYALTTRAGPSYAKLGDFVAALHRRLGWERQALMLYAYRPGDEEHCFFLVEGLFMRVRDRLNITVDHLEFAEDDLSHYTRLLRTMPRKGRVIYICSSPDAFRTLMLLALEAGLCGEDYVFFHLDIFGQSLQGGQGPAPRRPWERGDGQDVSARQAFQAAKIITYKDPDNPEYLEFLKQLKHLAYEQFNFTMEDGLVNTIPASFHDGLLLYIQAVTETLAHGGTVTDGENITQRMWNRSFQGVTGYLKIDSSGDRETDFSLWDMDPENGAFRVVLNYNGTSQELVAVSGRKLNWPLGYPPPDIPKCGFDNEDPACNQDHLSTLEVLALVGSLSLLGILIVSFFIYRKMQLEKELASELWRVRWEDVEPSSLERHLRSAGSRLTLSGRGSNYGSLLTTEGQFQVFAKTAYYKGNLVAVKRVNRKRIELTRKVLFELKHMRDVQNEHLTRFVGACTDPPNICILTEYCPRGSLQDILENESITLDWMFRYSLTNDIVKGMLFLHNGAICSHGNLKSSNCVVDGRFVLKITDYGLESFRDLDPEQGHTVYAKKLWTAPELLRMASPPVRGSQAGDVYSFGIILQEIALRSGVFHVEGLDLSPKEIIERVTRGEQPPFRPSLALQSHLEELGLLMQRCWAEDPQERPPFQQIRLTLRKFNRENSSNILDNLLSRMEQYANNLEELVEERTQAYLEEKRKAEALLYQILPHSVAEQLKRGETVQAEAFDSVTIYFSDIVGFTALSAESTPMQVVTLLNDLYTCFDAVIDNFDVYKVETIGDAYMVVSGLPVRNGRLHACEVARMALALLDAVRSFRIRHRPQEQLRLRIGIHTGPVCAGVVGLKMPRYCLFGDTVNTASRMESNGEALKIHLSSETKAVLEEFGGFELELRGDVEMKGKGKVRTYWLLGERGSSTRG
#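 Compound pre-incubated 30 min at room temperature on GloSensor-loaded HEK293 cells stably carrying hNpr1 and the pGS-40F cGMP biosensor. Stimulation uses hNppA at 0.1 nM final; luminescence is taken at baseline and 20 min post-agonist.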
# GPT2 inh – blocks human glutamate pyruvate transaminase 2. Q8TD30. Recombinant GPT2, coupled pyruvate oxidase/HRP Amplex Red fluorescence. Potency, µM (top dose mostly 57.7 µM), without a hit: at the highest dose activity change, negative = inhibition, hits mostly inhibitors. 100,000 tested, 0.25% active. AID 1671188; further: nearly all actives have a fitted effect of over 60% in size
#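 Recombinant GPT2 (10ng/uL) with 250uM a-KG and 2mM L-alanine, 30 min at room temperature, in HEPES pH 7.5 buffer. Pyruvate detected by pyruvate oxidase/HRP/Amplex Red fluorescence after 30 min in the dark; AOA (50uM) as positive control.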
# 3T3 cytotox – cytotoxic compounds in NIH 3T3 cells; NIH 3T3 viability, CellTiter-Glo ATP luminescence, 48-72 h; Potency, µM (titrated, usually from 96.7 µM), without a hit: top-dose activity change, negative = cytotoxicity, actives largely listed as inhibitors; 94,000 tested, 4.3% active; AID 1345082; further: nearly all actives have a fitted effect of over 55% in size
#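 NIH 3T3 cells at 400 cells/well received 23 nL of compound by pintool and were incubated 48 or 72 h at 37 °C. Viability was read as ATP-coupled CellTiter-Glo luminescence.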
# * marks the source's active call; other numbers are inactive results; i = inactive; ? = inconclusive; . = no result given; [ ] = another dose, or the depositor's remark. Unless noted, the call rests on the fitted dose curve; in most records, active means well fitted curve in the direction sought with a large enough effect; inconclusive means small, poorly fitted or top-dose-only effect, or another doubt; inactive means no such curve, though single readings can be large; an effect the other way counts as inactive or inconclusive. On the % scale 0 is the no-effect control and ±100 the full control effect; potency means the concentration at half of the fitted maximal effect.
SMILES,HEK cytotox,FLuc inh,hNpr1 antagonist,GPT2 inh,3T3 cytotox
O=C(c1noc(-c2ccc(F)cc2)n1)N1CCN(c2ccccc2F)CC1,?,i,-3%,-4%,-15%
COc1ccc(N2CC(c3noc(-c4ccc(C(C)(C)C)cc4)n3)CC2=O)cc1OC (configuration not stated),40µM*,?,?,-5%,?
Oc1ccccc1CN1CCOC[C@H]1c1ncc(-c2ccc(F)cc2F)[nH]1,79µM*,i,-25%[70.6 µM],-12%[88.5 µM],?
COc1ccc(C(=O)Nc2ccc3c(c2)CN(Cc2ccc(OC)cc2OC)C(=O)C(C)O3)cc1 (configuration not stated),?,i,-24%,-5%,-27%
COc1ccc(-c2nc(-c3nnn4c3COC(c3ccc(Cl)cc3)C4)no2)cc1OC (configuration not stated),0%,i,6%,i,i
COc1ccccc1Nc1ccnc(N2CCCC(C(=O)NCC(F)(F)F)C2)n1 (configuration not stated),?,.,.,0%,?
O=C1NCc2ccccc2CC12CCN(Cc1ccc(-c3ccccc3)cc1)C2 (configuration not stated),35µM*,.,.,i,35µM*
COc1ccc(C(=O)N2CCC3(CC2)CC(Cc2nc(-c4cnccn4)no2)CCO3)c(OC)n1 (configuration not stated),-1%,i,-1%,-14%,2%
c1cnn(-c2ccc(-c3n[nH]c(C4CCOCC4)n3)cc2)c1,1%,?,11%,i,i
COc1ccc(C(=O)N2CCCC2C(=O)N2CCC(N3Cc4ccccc4C3=O)CC2)cc1 (configuration not stated),-16%,.,.,5%,-15%
c1ccc(-c2nnc([C@H]3CCN(C4CCC4)C3)o2)cc1,?,25µM*,-6%[70.6 µM],i,-14%[230 µM]
CCc1cccc(NC(=O)CN2CC3CC(C2)[C@H]2CCCC(=O)N2C3)c1 (some centres not stated),-29%,i,-9%,i,2%
NC1CCc2nn(CC(=O)N3CCCN(c4ncccn4)CC3)c(=O)n2CC1 (configuration not stated),-1%,i,5%,2%,i
COc1cc2c(CCNC(C)=O)c[nH]c2cc1Cl,.,.,.,4%,.
O=C(Nc1ccc2c(c1)OCCO2)N1CCCC(Cn2cnc3cccnc32)C1 (configuration not stated),6%,28µM*,3%,i,-1%
O=C(c1ccc(C(F)(F)F)cc1)N1CCCC2(C1)C(=NC1CCCCC1)NC(=O)N2c1cccnc1 (configuration not stated),1%,.,.,i,0%
CCOc1ccc(C(=O)Nc2ccc3ncnc(N4CCCCC4)c3c2)cc1,?,i,-3%,5%,?
COc1cccc(C(=O)NCCC2CCN(C(=O)Nc3cccc(F)c3)CC2)c1,-23%,i,0%,-17%,?
COc1ccc(NC(=O)c2c(-c3cnn(C)c3NCc3ccccc3)noc2C)cc1,?,i,-6%[70.6 µM],i,11µM*
COc1ccc(-c2ccc3ncc4c(c3c2)n(-c2ccc(N3CCNCC3)c(C(F)(F)F)c2)c(=O)n4C)cn1,.,.,.,2%,.
Fc1ccccc1CN1CCOC[C@H]1c1ncc(-c2ccc(Cl)s2)[nH]1,?,i,?,i,89µM*
CCC(NC(=O)c1cnc(-c2ccccc2)nc1-c1ccncc1)c1ccc(OC)cc1 (configuration not stated),?,i,-2%,-7%,?
CC(C)CNC(=O)c1ccc2oc(-c3ccnc(Cl)c3)nc2c1,89µM*,.,.,i,?
COc1ccc(CC(=O)NCCNC(=O)c2ccc(-c3cccc(C(F)(F)F)c3)cc2)cc1,25µM*,.,.,.,-24%
CCN1C(=O)CCc2cc(NC(=O)c3ccc(OC)cc3C)ccc21,71µM*,25µM*,-2%,5%,?
SMILES,HEK cytotox,FLuc inh,hNpr1 antagonist,GPT2 inh,3T3 cytotox
CCc1ccc(NC(=O)Cn2ccn3nc4c(c3c2=O)CC(C)CC4)cc1 (configuration not stated),45µM*,i,0%,5%,?
CC(C)CN1C(=O)c2cccn2CC1C(=O)NC1CCCCCC1 (configuration not stated),-19%,i,-3%,0%,-1%
CCn1cc(S(=O)(=O)N2CCCC(Cc3noc(-c4cccnc4)n3)C2)cn1 (configuration not stated),-27%,i,2%,i,-10%
O=C(NCc1ccc(F)cc1)C1CCCCN1Cc1ccc(-c2ccsc2)cc1 (configuration not stated),40µM*,.,.,?,?
COCCOCc1ccc(CC2CCN(C(=O)c3ccc(OC)cc3OC)CC2)cc1,32µM*,.,.,-4%,?
CCN1CCC(N2CCC3(CC2)NCCc2c3[nH]c3ccc(OC)cc23)CC1,32µM*,i,2%,-2%,32µM*
CCC(=O)Nc1ccc(C(=O)N2CCC3(CC2)CN(C)CCN3C)cc1,-15%,i,-7%,4%,-4%
CCc1nn(-c2ccc(F)cc2)c(Oc2ccccc2)c1CCC(=O)N1CCCC1,45µM*,i,-27%,?,?
COc1ccccc1CCC(=O)N1CCN(c2cc(-c3ccc(Cl)cc3)[nH]n2)CC1,?,i,-17%,i,32µM*
CCOc1ccccc1C(=O)N1CCN(C(=O)c2nnn3c2COC(c2ccc(Cl)cc2)C3)CC1 (configuration not stated),32µM*,i,?,i,?
COc1ccc(-c2cc(N3CCC(NC(=O)c4ccc(C)c(C)c4)C3)n[nH]2)cc1 (configuration not stated),50µM*,i,4%,?,?
Cc1[nH]cnc1CN1CCCC(C(=O)Nc2ccc(-c3cccc(F)c3)cc2)C1 (configuration not stated),25µM*,i,6%,i,?
COC1CCN(C(=O)c2ccnc(-c3nnc4ccc(Nc5ccccc5)nn34)c2)CC1,89µM*,i,-1%[70.6 µM],-10%[88.5 µM],?
O=C1NC(=NC2CCCC2)C2(CCCN(Cc3ccc(F)cc3)C2)N1c1cc(F)cc(F)c1 (configuration not stated),?,.,.,i,?
CCC(=O)N1CCN(c2nc3c(s2)CC(C(=O)Nc2cccc(C)c2C)CC3)CC1 (configuration not stated),40µM*,i,-20%,i,?
CN(C)C(=O)c1cc(-c2ccc(Cl)cc2)cn1C,?,?,0%,-5%,-25%
CCOc1ccc(C(=O)N2CCC(Cc3nc(-c4cnccn4)no3)CC2)cc1,-27%,i,-8%,i,?
CCCc1nc(-c2nc(C3CCOC3)no2)cs1 (configuration not stated),0%,28µM*,-8%,i,1%
Cn1c(CNC(=O)C2Cn3cccc3C(=O)N2Cc2ccccc2)nc2ccccc21 (configuration not stated),?,i,-11%,?,32µM*
COCCN1Cc2ccc(NCc3ccccc3)nc2C(C)(C(=O)NC2COC2)C1 (configuration not stated),?,i,7%[70.6 µM],-9%[88.5 µM],?
